Reference: PubChem BioAssay (Tox21)
Records with an inconclusive call do not appear. Unmarked numbers belong to inactive results. The source made the active and inactive calls. Calls follow the shape of the dose curve; as a rule, active = well fitted activation curve with a large enough effect in the signal ratio in the repeat runs (not every such curve was filed as active); inconclusive = weak or mixed curves; inactive = flat fitted curve, though single readings scatter; the % refers to the signal ratio.

Test: qHTS assay to identify small molecule agonists of H2AX (AID 1224845)
Conditions: CHO-K1 phospho-H2AX Ser139 HTRF, 3 h; series mostly up to 154 µM; activation (H2AX phosphorylation): at the top concentration
Method in brief: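 Phospho-H2AX Ser139 measured by HTRF (ex 320 nm; em 665 and 620 nm) after 24 hr antibody incubation. Compounds, 15 concentrations, 0.76% DMSO, were applied to CHO-K1 cells for 3hr at 37C before lysis.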
% is scaled to controls: 0 for no effect and ±100 for the full control effect; potency is read from the fitted curve at half-maximal effect.

Compound | activation (H2AX phosphorylation) | Potency
CC(C)(c1ccccc1)c1ccccc1 | 2.07% | 
CC[C@]1(O)C[C@H]2CN(CCc3c([nH]c4ccccc34)[C@@](C(=O)OC)(c3cc4c(cc3OC)N(C=O)[C@H]3[C@@](O)(C(=O)OC)[C@H](OC(C)=O)[C@]5(CC)C=CCN6CC[C@]43[C@@H]65)C2)C1 | -2.2% [at 70.9 µM] | 
CC(=O)Nc1ccc(C)cc1C | -1.62% | 
NC(=O)c1ccncc1 | -1.69% | 
O=C(Cn1ccnc1[N+](=O)[O-])NCCO | -1.36% [at 70.9 µM] | 
CC1CC(C)C(=O)C1=O (stereo not drawn) | 0.454% | 
Cc1cscn1 | -1.8% | 
OCCN1CCN(CCCN2c3ccccc3Sc3ccc(Cl)cc32)CC1 | 11.4% [at 70.9 µM] | 
Clc1cc(Cl)nc(Cl)n1 | -0.275% | 
Brc1cc(Br)c(Oc2cc(Br)c(Br)cc2Br)cc1Br | -3.37% [at 70.9 µM] | 
OC1(c2ccccc2)CCNCC1 | -2.24% [at 70.9 µM] | 
C=C/C(C)=C/C/C=C(\C)CCC=C(C)C | -0.071% | 
CCC(C)(C)OC | -0.825% | 
Cc1ccccc1S | -2.02% [at 70.9 µM] | 
O=[N+]([O-])c1cc(C2CCCCC2)c(O)c([N+](=O)[O-])c1 | 0.277% | 
O=C=Nc1cccc(C(F)(F)F)c1 | -0.406% | 
OCCOCC#CCOCCO | -0.721% | 
CC(C)=CCC/C(C)=C/CC/C(C)=C/C(=O)OCC(=O)[C@@]1(O)CC[C@H]2[C@@H]3CCC4=CC(=O)C=C[C@]4(C)[C@H]3[C@@H](O)C[C@@]21C | -2.59% [at 70.9 µM] | 
CC(C)(C)CC(=O)OCC(=O)[C@@]1(O)CC[C@H]2[C@@H]3CCC4=CC(=O)C=C[C@]4(C)[C@H]3[C@@H](O)C[C@@]21C | 5.83% [at 70.9 µM] | 
COc1ccccc1N1CCN(CC(O)COc2cccc3ccccc23)CC1 (stereo not drawn) | 4.42% [at 70.9 µM] | 
O=C(O)C[C@H](NC(=O)OCc1ccccc1)C(=O)O | -1.34% | 
CC(C)=CCC1C(=O)N(c2ccccc2)N(c2ccccc2)C1=O | 0.0353% [at 70.9 µM] | 
c1ccc2sc(SN(C3CCCCC3)C3CCCCC3)nc2c1 | -2.99% | 
Cc1ccc2c(Br)cc(Br)c(O)c2n1 |  | 39.1 µM (active)
COc1ccccc1N1CCN(CCCCNC(=O)c2ccc(-c3ccc(C(C)=O)cc3)cc2)CC1 | 0.0663% [at 70.9 µM] | 
CCC1NC(=O)c2cc(S(N)(=O)=O)c(Cl)cc2N1 (stereo not drawn) | 0.197% [at 70.9 µM] | 
CCOc1ccccc1O[C@H](c1ccccc1)[C@H]1CNCCO1 | -0.169% [at 70.9 µM] | 
C/C=C\C/C=C/CCCCCCCCOC(C)=O | -0.0086% | 
